Records with an inconclusive call do not appear. Unmarked numbers belong to inactive results. Calls of active or inactive are those of the source. Unless noted, calls come from the whole dose curve; as a rule, active = well fitted curve in the direction sought with a large enough effect in the repeat runs; inconclusive = weak or mixed curves; inactive = no such curve, though single readings can be large; an effect the other way counts as inactive or inconclusive.

These results are taken from PubChem BioAssay (Tox21).

Assay [1] can be described thus: qHTS assay to identify aromatase inhibitors - cell viability counter screen (AID 743084;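 note: cells stimulated with testosterone during compound exposure; nearly all actives have a fitted effect of over 55% in size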). (In general: qHTS replaces the single test concentration by a dilution series.)
The target of assay [2] is Aryl hydrocarbon receptor (Homo sapiens) (UniProt P35869). The assay is described as follows: qHTS assay to identify small molecule that activate the aryl hydrocarbon receptor (AhR) signaling pathway (AID 743085).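 Note: HG2L7.5c1 human HepG2 liver cells with stably integrated DRE-driven firefly reporter; series mostly up to about 70 µM; nearly all actives have a fitted effect of over 15% in size.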 The method, boiled down:
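HepG2 cells (HG2L7.5c1) stably carrying a firefly luciferase reporter driven by 20 dioxin responsive elements were exposed to compound for 24 h at 37C after a 5 h settling period; luminescence rise (ONE-Glo) indicated activation.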

Assay [3] in a line: qHTS assay to identify small molecule that activate the aryl hydrocarbon receptor (AhR) signaling pathway - cell viability counter screen (AID 743086).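 Note: HepG2 liver cells carrying the AhR DRE luciferase reporter; series mostly up to about 70 µM; nearly all actives have a fitted effect of over 45% in size.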 The method, boiled down:
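HepG2-AhR-luc (HG2L7.5c1) cells, 4000/well, were preincubated 5 h at 37C, exposed to compound in qHTS format for 24 hr at 37C, then given CellTiter-Fluor for 30 min; viability was read as fluorescence in the reporter wells.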

Assay [4] has as its target Peroxisome proliferator-activated receptor gamma (Homo sapiens) (UniProt P37231). The assay is described as follows: qHTS assay to identify small molecule agonists of the peroxisome proliferator-activated receptor gamma (PPARg) signaling pathway (AID 743094; active = well fitted activation curve with a large enough effect in the signal ratio in the repeat runs, not every such curve was filed as active; the % refers to the signal ratio). The method, boiled down:
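Following 5 h plating at 37C, PPARg-bla HEK293H cells receive compound or DMSO for 17 h; fluorescence intensity is recorded after LiveBLAzer B/G loading for 1 h at room temperature.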

The target is the same in assay [5]. The assay is described as follows: qHTS assay to identify small molecule antagonists of the peroxisome proliferator-activated receptor gamma (PPARg) signaling pathway (AID 743191; calls by dose curve; note: series mostly up to about 63 µM; nearly all actives have a fitted effect of over 30% in size). A digest of the protocol:
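GeneBLAzer PPARg UAS-bla HEK293H cells carrying a UAS-driven beta-lactamase reporter were plated at 3000 cells/well, preincubated 5 h at 37C, then given compound for 17 h at 37C; LiveBLAzer B/G FRET substrate was read after 1 h at room temperature.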

Assay [6] in a line: qHTS assay to identify small molecule antagonists of the peroxisome proliferator-activated receptor gamma (PPARg) signaling pathway - cell viability counter screen (AID 743194). Note: nearly all actives have a fitted effect of over 55% in size. The method, boiled down: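 PPARg-UAS-bla HEK293H cells were plated, rested 5 h at 37 C, then treated with compounds plus rosiglitazone (50 nM final) for 17 h at 37 C; viability was then read by CellTiter-Glo luminescence after 30 min at room temperature.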

Assay [7] is described as follows: qHTS assay for small molecule agonists of the antioxidant response element (ARE) signaling pathway - cell viability counter screen (AID 743203; calls by dose curve; note: nearly all actives have a fitted effect of over 55% in size). A digest of the protocol: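 Compounds in DMSO were pinned onto ARE-bla HepG2 cells plated 5 hrs earlier at 2,000 cells/well. Sixteen hours later at 37C/5% CO2, CellTiter-Glo was added and luminescence measured after 30 min at room temperature.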

A short description of assay [8]: qHTS assay for small molecule activators of the heat shock response signaling pathway - cell viability counter screen (AID 743209). Note: nearly all actives have a fitted effect of over 50% in size. A digest of the protocol:
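Counter screen for cytotoxicity in HeLa HSE-bla reporter cells. Treatment was 5 h at 37 C; viability was detected by luminescent ATP assay (CellTiter-Glo) in the same wells as the beta-lactamase read.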

Assay [9] is described as follows: qHTS assay to identify small molecule agonists of the peroxisome proliferator-activated receptor delta (PPARd) signaling pathway - cell viability counter screen (AID 743211). Note: nearly all actives have a fitted effect of over 55% in size. A digest of the protocol: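 PPARd-bla HEK293H cells (UAS-beta-lactamase reporter) were treated with compounds for 17 h at 37 C. Viability was then read in the same wells by CellTiter-Glo luminescence after 30 min at room temperature.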

Assay [10] deals with Peroxisome proliferator-activated receptor delta (Homo sapiens) (UniProt Q03181). The assay is described as follows: qHTS assay to identify small molecule agonists of the peroxisome proliferator-activated receptor delta (PPARd) signaling pathway (AID 743212; calls by dose curve). A digest of the protocol: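 A PPARd-bla HEK293H line with beta-lactamase under an Upstream Activator Sequence is treated with compounds at 37 C. Substrate loading for 2 h at room temperature precedes the fluorescence measurement.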
Peroxisome proliferator-activated receptor delta (Homo sapiens), sequence (Q03181 whole entry, looked up): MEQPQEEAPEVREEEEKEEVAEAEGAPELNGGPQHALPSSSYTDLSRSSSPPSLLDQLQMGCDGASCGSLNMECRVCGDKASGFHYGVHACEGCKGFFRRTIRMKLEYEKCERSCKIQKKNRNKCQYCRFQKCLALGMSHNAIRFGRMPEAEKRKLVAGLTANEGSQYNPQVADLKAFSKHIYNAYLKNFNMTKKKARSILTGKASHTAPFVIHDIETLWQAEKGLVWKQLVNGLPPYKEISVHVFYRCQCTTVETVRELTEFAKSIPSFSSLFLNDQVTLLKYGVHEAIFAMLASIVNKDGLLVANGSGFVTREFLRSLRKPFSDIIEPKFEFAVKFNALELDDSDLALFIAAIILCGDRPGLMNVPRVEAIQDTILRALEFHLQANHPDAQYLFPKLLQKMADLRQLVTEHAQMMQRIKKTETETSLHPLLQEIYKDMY

Assay [11] can be described thus: qHTS assay to identify small molecule agonists of the farnesoid-X-receptor (FXR) signaling pathway - cell viability counter screen (AID 743218). Note: nearly all actives have a fitted effect of over 45% in size. A digest of the protocol: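 After 16 h at 37 C with test compounds, FXR-bla HEK 293T cells were given LiveBLAzer B/G substrate for 2 h at RT and then CellTiter-Glo; luminescence was taken after 30 min.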
Assay [12] is described as follows: qHTS assay to identify small molecule antagonists of the farnesoid-X-receptor (FXR) signaling pathway - cell viability counter screen (AID 743221; active = well fitted cell-killing curve with a large enough effect in the repeat runs, not every such curve was filed as active; note: nearly all actives have a fitted effect of over 50% in size). A digest of the protocol: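 FXR-UAS-bla HEK 293T cells were treated with test compounds plus chenodeoxycholic acid (50 uM final) for 16 h at 37 C. Cell viability in the same wells was then read as CellTiter-Glo luminescence after 30 min at room temperature.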

The nature of assay [13]: qHTS assay for small molecule agonists of the antioxidant response element (ARE) signaling pathway (AID 743202; active = well fitted activation curve with a large enough effect in the signal ratio in the repeat runs, not every such curve was filed as active; the % refers to the signal ratio; note: potency is the fitted concentration of half-maximal effect). A digest of the protocol:
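Compounds delivered in DMSO to ARE-bla HepG2 cells (2,000 cells/well, pre-incubated 5 h) and left 16 h at 37 C. LiveBLAzer B/G FRET substrate then added for 2 h at RT before fluorescence reading.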

Assay [14] in a line: qHTS assay for small molecule activators of the heat shock response signaling pathway (AID 743210; active = well fitted activation curve with a large enough effect in the signal ratio in the repeat runs, with a control signal flat, not every such curve was filed as active; the % refers to the signal ratio;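 note: HeLa cells with beta-lactamase reporter driven by heat shock elements; series mostly up to about 63 µM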). A digest of the protocol: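 Reporter gene assay: HeLa cells stably bearing an HSE-bla construct, compound treatment 5 h at 37 C, LiveBLAzer substrate 2.5 h at RT, fluorescence intensity.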
A short description of assay [15]: qHTS assay to identify small molecule antagonists of the peroxisome proliferator-activated receptor delta (PPARd) signaling pathway - cell viability counter screen (AID 743213). Note: nearly all actives have a fitted effect of over 50% in size. A digest of the protocol:
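Luminescence from CellTiter-Glo, added after the bla read and incubated 30 min at room temperature, gives viability of HEK293H PPARd-bla cells exposed to compounds for 17 h at 37 C with 300 nM L165041.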

The target of assay [16] is Bile acid receptor (Homo sapiens) (UniProt Q96RI1). The assay can be described thus: qHTS assay to identify small molecule antagonists of the farnesoid-X-receptor (FXR) signaling pathway (AID 743217; active = well fitted inhibition curve with a large enough effect in the signal ratio in the repeat runs, not every such curve was filed as active; the % refers to the signal ratio). The method, boiled down:
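In this cell-based antagonist screen, inhibition of CDCA-driven (50 uM final) UAS-beta-lactamase expression in HEK 293T cells was measured by FRET fluorescence following 16 h compound exposure at 37 °C.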

Assay [17] shares this target. The assay can be described thus: qHTS assay to identify small molecule agonists of the farnesoid-X-receptor (FXR) signaling pathway (AID 743220; active = well fitted activation curve with a large enough effect in the signal ratio in the repeat runs, not every such curve was filed as active; the % refers to the signal ratio). The method, boiled down: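 Beta-lactamase reporter under UAS control in GeneBLAzer FXR HEK 293T cells (5000/well) measured with LiveBLAzer FRET substrate after 2 h at room temperature. Compound exposure lasted 16 h at 37C.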

For assay [18], the target named is Vitamin D3 receptor (Homo sapiens) (UniProt P11473). The assay is described as follows: qHTS assay to identify small molecule agonists of the vitamin D receptor (VDR) signaling pathway (AID 743222; calls by dose curve). A digest of the protocol:
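VDR-bla cells were seeded, left 4 h, treated with compounds in DMSO for 16 h, incubated 2 h at RT with B/G FRET substrate, and read for fluorescence.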

Assay [19] has the same target. The assay is described as follows: qHTS assay to identify small molecule antagonists of the vitamin D receptor (VDR) signaling pathway (AID 743223; active = well fitted inhibition curve with a large enough effect in the signal ratio in the repeat runs, not every such curve was filed as active; the % refers to the signal ratio). The method, boiled down:
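VDR-bla cells were plated, incubated 4 h at 37C, then given compound and 1alpha,25-dihydroxyvitamin D3 (3 nM final). After 16 h at 37C, LiveBLAzer B/G FRET substrate was added for 2 h at room temperature and fluorescence read.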

The target of assay [20] is Peroxisome proliferator-activated receptor delta (Homo sapiens) (UniProt Q03181). The assay is described as follows: qHTS assay to identify small molecule antagonists of the peroxisome proliferator-activated receptor delta (PPARd) signaling pathway (AID 743215; active = well fitted inhibition curve with a large enough effect in the signal ratio in the repeat runs, not every such curve was filed as active; the % refers to the signal ratio;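 note: cells stimulated with agonist L165041 at 300 nM final during compound exposure; series mostly up to about 62 µM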). A digest of the protocol: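 With L165041 present at 300 nM final, compounds were incubated 17 h at 37 C on PPARd UAS-bla HEK293H cells. A FRET-based beta-lactamase substrate was then applied for 2 h at room temperature and fluorescence intensity recorded.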
% is set by controls: 0 for no effect and ±100 for the full control effect.

Bile acid receptor (Homo sapiens), sequence (Q96RI1 whole entry, looked up): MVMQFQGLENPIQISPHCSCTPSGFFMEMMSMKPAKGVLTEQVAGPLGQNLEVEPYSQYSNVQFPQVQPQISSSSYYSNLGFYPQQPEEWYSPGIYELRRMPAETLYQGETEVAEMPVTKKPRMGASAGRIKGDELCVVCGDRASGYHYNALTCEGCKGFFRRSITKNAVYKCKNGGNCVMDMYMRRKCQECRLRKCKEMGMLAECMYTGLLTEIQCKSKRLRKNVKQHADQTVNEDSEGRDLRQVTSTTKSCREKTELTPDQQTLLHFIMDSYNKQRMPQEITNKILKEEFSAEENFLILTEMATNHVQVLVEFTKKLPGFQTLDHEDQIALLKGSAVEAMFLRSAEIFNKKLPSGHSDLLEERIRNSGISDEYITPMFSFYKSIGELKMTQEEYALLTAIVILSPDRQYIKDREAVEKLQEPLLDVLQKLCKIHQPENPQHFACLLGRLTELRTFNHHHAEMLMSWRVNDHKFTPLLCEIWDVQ
Vitamin D3 receptor (Homo sapiens), sequence (P11473 whole entry, looked up): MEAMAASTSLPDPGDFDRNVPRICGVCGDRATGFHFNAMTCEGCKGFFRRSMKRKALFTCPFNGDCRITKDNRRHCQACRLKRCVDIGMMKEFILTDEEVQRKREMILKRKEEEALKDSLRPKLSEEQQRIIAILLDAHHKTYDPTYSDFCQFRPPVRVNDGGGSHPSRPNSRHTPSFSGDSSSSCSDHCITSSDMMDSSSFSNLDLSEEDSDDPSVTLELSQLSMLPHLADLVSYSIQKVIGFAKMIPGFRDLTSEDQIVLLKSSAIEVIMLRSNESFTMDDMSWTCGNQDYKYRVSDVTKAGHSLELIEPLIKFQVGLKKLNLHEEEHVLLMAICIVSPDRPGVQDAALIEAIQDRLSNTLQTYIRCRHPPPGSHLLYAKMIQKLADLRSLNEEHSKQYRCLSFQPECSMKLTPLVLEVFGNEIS
Aryl hydrocarbon receptor (Homo sapiens), sequence (P35869 whole entry, looked up): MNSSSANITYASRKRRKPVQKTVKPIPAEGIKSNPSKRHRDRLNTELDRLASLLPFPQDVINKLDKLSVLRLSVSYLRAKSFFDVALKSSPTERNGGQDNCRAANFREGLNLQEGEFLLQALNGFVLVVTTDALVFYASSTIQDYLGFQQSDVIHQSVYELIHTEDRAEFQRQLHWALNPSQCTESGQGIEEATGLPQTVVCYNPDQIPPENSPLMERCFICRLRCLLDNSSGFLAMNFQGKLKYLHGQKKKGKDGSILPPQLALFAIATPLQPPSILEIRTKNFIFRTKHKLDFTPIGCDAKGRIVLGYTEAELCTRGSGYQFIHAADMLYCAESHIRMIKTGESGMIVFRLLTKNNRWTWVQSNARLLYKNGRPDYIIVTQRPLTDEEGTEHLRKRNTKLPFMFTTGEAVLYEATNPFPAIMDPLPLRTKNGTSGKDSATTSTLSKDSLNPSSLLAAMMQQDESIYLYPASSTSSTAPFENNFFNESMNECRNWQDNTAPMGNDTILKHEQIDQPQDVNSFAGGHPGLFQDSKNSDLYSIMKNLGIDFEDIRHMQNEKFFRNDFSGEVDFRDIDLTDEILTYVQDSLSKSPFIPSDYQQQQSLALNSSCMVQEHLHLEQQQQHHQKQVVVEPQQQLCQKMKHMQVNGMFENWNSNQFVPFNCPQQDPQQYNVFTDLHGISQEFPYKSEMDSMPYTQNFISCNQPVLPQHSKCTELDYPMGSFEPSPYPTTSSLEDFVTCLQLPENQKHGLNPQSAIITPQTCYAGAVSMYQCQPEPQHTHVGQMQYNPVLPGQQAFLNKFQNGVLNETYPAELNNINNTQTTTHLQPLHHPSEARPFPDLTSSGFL
Peroxisome proliferator-activated receptor gamma (Homo sapiens), sequence (P37231 whole entry, looked up): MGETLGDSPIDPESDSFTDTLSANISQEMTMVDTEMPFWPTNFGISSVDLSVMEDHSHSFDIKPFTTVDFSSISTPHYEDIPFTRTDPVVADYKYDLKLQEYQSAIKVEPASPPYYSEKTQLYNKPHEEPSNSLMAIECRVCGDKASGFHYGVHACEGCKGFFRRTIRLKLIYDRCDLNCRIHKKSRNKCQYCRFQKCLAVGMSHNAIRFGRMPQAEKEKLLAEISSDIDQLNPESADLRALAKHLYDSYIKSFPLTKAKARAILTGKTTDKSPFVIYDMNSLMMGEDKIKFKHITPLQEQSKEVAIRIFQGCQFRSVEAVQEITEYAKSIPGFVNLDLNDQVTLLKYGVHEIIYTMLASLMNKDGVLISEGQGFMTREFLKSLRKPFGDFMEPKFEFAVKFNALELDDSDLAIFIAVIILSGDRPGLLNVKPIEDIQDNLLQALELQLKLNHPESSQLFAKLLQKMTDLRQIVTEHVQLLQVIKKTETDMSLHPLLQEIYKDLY

Consider `COC=O`, for which the activity change, negative = cytotoxicity in assay [1] was 0.892% [at 8.47 µM]; in [6], -0.602% [at 5.95 µM]; in [8], -11.9% [at 5.95 µM]; in [9], -28.1% [at 5.95 µM]; in assay [12], 10.8% [at 5.95 µM]. The values for the activation in assay [2], in assay [4] and in assay [10] were -0.706% [at 8.47 µM], 1.2% [at 7.08 µM] and -8.76% [at 5.95 µM], respectively. The results for the viability change, negative = cytotoxic in [3], in assay [7] and in assay [11] were 14.9% [at 8.47 µM], -4.87% [at 8.36 µM] and 22% [at 5.95 µM], respectively. Besides, the ratio activity, negative = inhibition in assay [5] was 0.629% [at 5.95 µM].
On to `Cc1c(Cl)cccc1Nc1ccccc1C(=O)O`, for which the Potency result in assay [1], in [2], in [3], in assay [4], in assay [6] and in [7] was “inactive” throughout. Further, the Potency entry in [9], in assay [15] and in [11] was “inactive” each time. Also, in assay [13], the Potency was 26.6 µM (active). Further, the result in [8], in [14], in assay [16] and in [17] was inactive.
With `CC(C)NC(=O)c1ccccc1N`, the Potency result in assay [1], in assay [2], in assay [3], in assay [4], in [5] and in assay [13] was “inactive” in each case. The Potency result in assay [7], in assay [10], in assay [15], in assay [11] and in assay [12] was “inactive” in each case. The molecule was classed as inactive in [8], in assay [14], in [16], in assay [17], in assay [18] and in [19].
`Cc1ccc(NC=O)c(C)c1`: the Potency result in assay [1], in assay [2], in assay [3], in assay [4], in [6] and in [13] was “inactive” throughout. In addition, the Potency result in [7], in assay [9], in assay [15] and in [11] was “inactive” throughout. In addition, the call in assay [8], in assay [14], in assay [20], in assay [16], in assay [17] and in assay [18] was inactive. The molecule was called inactive in assay [19].
Take `CC(C)CCCCCOC(=O)CS`: the Potency entry in assay [1], in [2], in assay [3], in [4], in assay [5] and in assay [6] was “inactive” each time. Also, the Potency result in [7], in [9], in assay [15] and in assay [11] was “inactive” in each case. The molecule was classed as inactive in assay [8] and in [14].
Consider `O=C(O)c1ccc2cc(O)ccc2c1`, for which the Potency entry in [1], in assay [2], in [3], in [4], in assay [5] and in assay [7] was “inactive” each time. For the same molecule, the Potency entry in [9], in assay [15], in assay [11] and in assay [12] was “inactive” throughout. Besides, the outcome in assay [8], in [14], in assay [20], in assay [16], in assay [17] and in [18] was inactive. Besides, the call in assay [19] was inactive.
As to `C[C@@H](O)[C@H]1C(=O)N2C(C(=O)O)=C(S[C@@H]3CN[C@H](CNS(N)(=O)=O)C3)[C@H](C)[C@H]12`, the Potency entry in assay [1], in assay [2], in [3], in assay [4], in assay [5] and in [13] was “inactive” throughout. For the same molecule, the Potency result in assay [7], in assay [10], in assay [15] and in assay [12] was “inactive” in each case. The result in [8], in assay [14], in assay [20], in assay [16] and in assay [17] was inactive.
As for `CC(C)=CCCC(C)C=O` (stereo not given), the Potency result in assay [1], in assay [2], in assay [3], in assay [4], in assay [5] and in [7] was “inactive” throughout. Also, the Potency result in assay [9], in assay [15], in assay [11] and in assay [12] was “inactive” in each case. In addition, the result in [8], in [14], in [16], in assay [17], in assay [18] and in assay [19] was inactive.
